Rows were chosen to be rich in hits. Some 9.4% of all compounds tested hit in one or more screens of this group.
Rab9 promoter act – Rab9 promoter activation; 320,000 compounds, 2.8% hits; Huh7 Rab9 promoter-luciferase reporter, luminescence, 24 h; AID 485297; Potency, µM (titrated, usually from 9.22 µM), without a hit: at the top dose activation, negative = inhibition, actives largely listed as activators; also: % of control where 0% means no effect; nearly all actives have a fitted effect of over 60% in size
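Huh7 reporter line, Rab9 promoter upstream of luciferase. Compound exposure 24 h at 37 °C in reduced-serum medium with 10% FBS. Read-out: luminescence.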
ELG1 DNA repair – ELG1-dependent DNA repair inhibition. HEK293T ELG1-luciferase reporter, luminescence, 16 h; DNA damage induced by 5-fluorouridine. Potency, µM (series often up to 46.1 µM), without a hit: top-dose activity change, negative = inhibition, actives largely listed as inhibitors. 330,000 compounds, 2.3% hits; also: % is scaled to controls: 0 for no effect and ±100 for the full control effect; nearly all actives have a fitted effect of over 55% in size
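In this reporter screen, reduction of luminescence relative to DMSO vehicle indicated activity. Compounds and 5-fluorouridine were added together to 2,000 cells per well, incubated for 16 hr at 37 °C, then developed with ONE-Glo.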
NPC1 prom act – NPC1 promoter activation | 320,000 compounds, 2.4% hits | Potency, µM (series often up to 9.22 µM), without a hit: at the highest dose activation, most hits filed as activators | Huh7 NPC1 promoter luciferase reporter, 24 h; also: % of control where 0% means no effect; nearly all actives have a fitted effect of over 60% in size
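Huh7 cells stably carrying NPC1 promoter–luciferase, plated in Opti-MEM with 10% FBS for 2 h, were exposed to compound in DMSO for 24 h at 37 °C; luciferase reagent was added for 10 min and luminescence read.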
FLuc modulator – inhibits or activates purified firefly luciferase, miR-21 counter-screen; 360,000 compounds, 6.9% hits; P08659; purified FLuc, Km substrates, luminescence inhibition; AID 588342; Potency, µM (top dose mostly 57.5 µM), for the others: top-dose activity change, negative = inhibition, actives largely listed as inhibitors;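 also: plate controls were vehicle for no effect and reference inhibitor for full effect; nearly all actives have a fitted effect of over 55% in size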
Target sequence (P08659 whole entry, looked up): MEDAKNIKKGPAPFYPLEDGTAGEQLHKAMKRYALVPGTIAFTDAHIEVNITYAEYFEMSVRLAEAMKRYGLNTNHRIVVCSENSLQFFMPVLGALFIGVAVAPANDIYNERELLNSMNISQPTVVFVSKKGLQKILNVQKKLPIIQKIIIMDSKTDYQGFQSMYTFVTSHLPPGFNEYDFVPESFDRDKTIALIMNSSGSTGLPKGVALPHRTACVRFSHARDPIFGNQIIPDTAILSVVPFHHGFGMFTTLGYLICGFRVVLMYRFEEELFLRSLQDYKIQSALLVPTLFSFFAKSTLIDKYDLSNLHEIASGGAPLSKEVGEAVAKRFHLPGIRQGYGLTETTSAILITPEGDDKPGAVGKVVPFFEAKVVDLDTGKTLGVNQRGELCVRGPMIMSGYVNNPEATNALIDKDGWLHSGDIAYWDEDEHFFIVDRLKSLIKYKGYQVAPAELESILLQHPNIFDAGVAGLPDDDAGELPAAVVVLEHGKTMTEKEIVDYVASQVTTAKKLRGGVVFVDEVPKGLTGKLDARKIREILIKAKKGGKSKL
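Purified P. pyralis luciferase, 10 nM final, with Km-level 10 uM D-luciferin and 10 uM ATP in 50 mM Tris acetate pH 7.5, 10 mM Mg acetate, 0.01% Tween-20, 0.05% BSA; 6-point qHTS titration about 60 µM downward; luminescence read.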
SMN2 splice enh – SMN2 splice variant enhancement. HEK293 SMN2-luciferase splicing reporter, luminescence, 30-36 h. Potency, µM (series often up to 46.1 µM), inactives show top-dose activity change, positive = activation, most hits filed as activators. 210,000 compounds, 2.8% hits. AID 1458; also: % of control where 0% means no effect; nearly all actives have a fitted effect of over 55% in size
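HEK293 cells carry an SMN2 […]–luciferase reporter in which exon 7 inclusion puts luciferase in frame. Cells were plated 10-12 h before compound addition, then incubated 30-36 h at 37C. ONE-Glo luminescence was read; sodium butyrate at 4.5 mM final served as control.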
ELG1 genotoxic – genotoxicity induction in ELG1-luciferase HEK293T cells. HEK293T ELG1-luciferase reporter, luminescence, 16 h. Potency, µM (highest dose often 46 µM), without a hit: top-dose activity change, positive = activation, actives largely listed as activators. 330,000 compounds, 1.3% hits; also: % of control where 0% means no effect; nearly all actives have a fitted effect of over 60% in size
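Genotoxic stress is detected as increased luminescence from luciferase-tagged ELG1 in HEK293T cells, measured with ONE-Glo after a 16 hr treatment at 37 °C.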
Numbers without * were called inactive; ? = inconclusive; . = no result shown; [ ] = another dose, or the depositor's remark. Calls follow the shape of the dose curve; as a rule, active = well fitted curve in the direction sought with a large enough effect; inconclusive = small, poorly fitted or top-dose-only effect, or another doubt; inactive = no such curve, though single readings can be large; an effect the other way counts as inactive or inconclusive. Potency is read from the fitted curve at half-maximal effect.

SMILES | Rab9 promoter act | ELG1 DNA repair | NPC1 prom act | FLuc modulator | SMN2 splice enh | ELG1 genotoxic
CCCOC1CCCN(C(=O)CCc2nnc(CCCCc3ccccc3)o2)C1 (configuration not stated) | -2.1% | -9.5% | 1.9% | ? | . | -5.3%
COc1cccc(CNC(=O)Cn2c(C)c3cnn(-c4ccccc4)c(=O)c3c2C)c1 | . | . | . | -8.1% | -0.4% | .
CCCCn1c(N)c(N(CCOC)C(=O)CSc2n[nH]c(-c3ccc(OC)cc3)n2)c(=O)[nH]c1=O | 13.5% | 11.7% | -6.5% | 23.9µM* | . | 3.4%
Cc1ccc(CNC(=O)c2ccc(Cn3nc(C)c(Cl)c3C)o2)cc1 | -0.5% | -17.1% | -5.3% | 4.9% | -1.1% | 0.8%
CCc1c(C)nc2ncnn2c1Nc1ccc(C(C)=O)cc1 | 12.9% | ? | 26.7% | 26.9µM* | 16.4% | 18.4µM*
CCN1CCN(C(c2cccc(Cl)c2)c2c(O)cc(C)n(CCOC)c2=O)CC1 (configuration not stated) | . | . | . | -11.3% | . | .
Cc1cc(SCC(=O)N/N=C/c2ccc(O)c(O)c2)c(C)cc1Br | 0.6% | 0.0% | -6.9% | 5.7% | 18.1% | -9.1%
Cc1nc2ccc(NC(=O)CS(=O)(=O)c3ccccc3)cc2s1 | ? | ? | ? | 15.1µM* | . | ?
CC(=O)Oc1ccc(/C=C2\N=C(C3CCCCC3)OC2=O)cc1 | -4.2% | -2.9% | 0.4% | 16.9µM* | 3.6% | -0.1%
COc1ccc(NC(=O)c2cc3c(=O)n(Cc4ccco4)ccc3nc2C)cc1 | . | . | . | -5.7% | . | .
COc1ccc(/C=C2\SC(=S)N(CCC(=O)N3CCCCC3CCO)C2=O)cc1 (configuration not stated) | -6.0% | ? | -0.6% | ? | . | -9.0%
COc1ccccc1C(=O)COC(=O)c1ccccc1O | 13.4% | ? | -10.5% | 21.3µM* | 4.7% | 16.3%
Cc1ccc2nc3c(c(N)c2c1)CCN3c1ccccc1 | 1.8% | 10.9% | 16.7% | 19µM* | -47.5% | -0.3%
Clc1ccc(-c2nnc3sc(-c4ccccn4)nn23)cc1 | 1.6% | 3.2% | -5.4% | -0.6% | -0.9% | 0.6%
COc1ccc(NC(=O)CC2C(=O)N(c3cccc(OC)c3)C(=O)N2CCC2=CCCCC2)cc1 (configuration not stated) | . | . | . | 1.7% | -29.6% | .
Cc1ccn2cc(-c3ccc(NC(=O)c4ccco4)cc3)nc2c1 | 1.41µM* | ? | 3.16µM* | 3.38µM* | 4.47µM* | ?
O=C(Nc1cccc2cccnc12)c1ccc2c(c1)OCCO2 | ? | ? | 10.7% | 12µM* | 26.8% | ?
Cc1c(NC(=O)C(C)OC(=O)/C=C/c2ccc3c(c2)OCO3)c(=O)n(-c2ccccc2)n1C (configuration not stated) | 6.6% | -12.4% | 0.1% | 15.1µM* | 6.9% | 7.7%
COC(=O)CCNC(=O)c1ccc2nc(Cc3ccc(OC)c(OC)c3)oc2c1 | ? | ? | ? | 16.9µM* | . | 18.5%
Cc1ccc2oc(C(=O)Nc3ccc(S(=O)(=O)Nc4onc(C)c4C)cc3)c(C)c2c1 | ? | ? | 24.1% | 7.57µM* | . | ?
O=C(c1ccc(-c2ccccc2)cc1)C1CCCN(Cc2ccncc2)C1 (configuration not stated) | 1.26µM* | ? | 3.98µM* | 7.57µM* | . | ?
O=C(Nc1cccc2nsnc12)c1ccc(F)cc1 | 12.2% | ? | 6.0% | ? | ? | -3.8%
COC(=O)c1sccc1NC(=O)/C=C\c1ccc(Cl)cc1Cl | 3.98µM* | ? | ? | ? | 27.6% | 8.0%
C=C1/C=C(\C)[C@](C)(O)C[C@H](O)CC(=O)[C@H](O)[C@@H](O)[C@H](C)C[C@H](C)OC(=O)/C(C)=C/CC/C=C/[C@@H]2O[C@H]2C[C@H](C)C1 | . | ? | . | . | . | -3.3%
COc1ccc(Cl)cc1NC(=O)CSc1nc2c(oc3ccccc32)c(=O)n1Cc1ccco1 | . | . | . | -6.7% | 0.8% | .
SMILES | Rab9 promoter act | ELG1 DNA repair | NPC1 prom act | FLuc modulator | SMN2 splice enh | ELG1 genotoxic
COC(=O)C(Cc1c[nH]c2ccccc12)NC(=O)c1cccs1 (configuration not stated) | -3.1% | 0.0% | -1.0% | ? | . | -1.4%
O=C(Nc1ccc2[nH]ncc2c1)c1ccccc1 | 3.16µM* | ? | 2.82µM* | 13.5µM* | . | ?
COc1cc(/C=N/NC(=O)c2ccncc2)ccc1O | 1.8% | ? | 1.5% | -7.3% | . | 1.5%
CCOC(=O)c1sc(NC(=O)C(C)(C)C)cc1C | 3.16µM* | ? | 2.82µM* | 12µM* | 10µM* | 18.4µM*
Cn1cc([N+](=O)[O-])c(C(=O)Nc2ccc3nc(-c4ccccc4)[nH]c3c2)n1 | ? | ? | 3.16µM* | 4.78µM* | 15.8µM* | ?
CCc1ccccc1 | . | . | . | . | -10.8% | .
O=C1/C(=C/c2ccccc2)Nc2ccccc21 | 1.6% | -2.2% | -3.2% | 4.26µM* | -23.9% | -0.8%
COc1ccc2c(CCNC(=O)Nc3ccccc3)c[nH]c2c1 | 4.2% | -8.5% | -10.3% | 0.1% | . | -1.4%
CC[C@@H](C)[C@@H](C(=O)N1CCN(C(=O)OC(C)(C)C)CC1)n1cc(CCCCNC(=O)OC(C)(C)C)nn1 | -2.7% | 20.6µM* | -3.1% | 1.9% | . | -11.7%
COc1cccc(C2C(C(=O)c3ccc(C)o3)=C(O)C(=O)N2CCN2CCOCC2)c1 (configuration not stated) | 9.5% | 20.6µM* | 0.8% | -2.2% | . | -7.5%
COC(=O)[C@@]1(Cc2ccccc2)[C@@H]2C(=CC(=O)[C@H]2CC(=O)C(=O)N(C)C)CN1C(=O)c1ccccc1 | -17.1% | 7.31µM* | -16.1% | -14.1% | -24.6% | -12.5%

Screens: PubChem, National Center for Advancing Translational Sciences (NCATS)
